# Measurements: PMC4336329 (PLoS ONE, 2015)
# The campaign covered roughly 310,000 compounds. About 14,000 (4.5%) showed an effect of 50% or more. Effects have a minus sign here. The entries come from a sample that favours strong results as a whole.
# Target: human ether-à-go-go-related gene (hERG) potassium channel (human, UniProt Q12809)
# Assay: primary screen, population patch clamp on CHO cells stably expressing hERG; higher = less effect of the substance
# 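Also: peak tail current of the secondary pulse compared with the same well before compound.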
# Sequence of human ether-à-go-go-related gene (hERG) potassium channel (Q12809 whole entry, looked up): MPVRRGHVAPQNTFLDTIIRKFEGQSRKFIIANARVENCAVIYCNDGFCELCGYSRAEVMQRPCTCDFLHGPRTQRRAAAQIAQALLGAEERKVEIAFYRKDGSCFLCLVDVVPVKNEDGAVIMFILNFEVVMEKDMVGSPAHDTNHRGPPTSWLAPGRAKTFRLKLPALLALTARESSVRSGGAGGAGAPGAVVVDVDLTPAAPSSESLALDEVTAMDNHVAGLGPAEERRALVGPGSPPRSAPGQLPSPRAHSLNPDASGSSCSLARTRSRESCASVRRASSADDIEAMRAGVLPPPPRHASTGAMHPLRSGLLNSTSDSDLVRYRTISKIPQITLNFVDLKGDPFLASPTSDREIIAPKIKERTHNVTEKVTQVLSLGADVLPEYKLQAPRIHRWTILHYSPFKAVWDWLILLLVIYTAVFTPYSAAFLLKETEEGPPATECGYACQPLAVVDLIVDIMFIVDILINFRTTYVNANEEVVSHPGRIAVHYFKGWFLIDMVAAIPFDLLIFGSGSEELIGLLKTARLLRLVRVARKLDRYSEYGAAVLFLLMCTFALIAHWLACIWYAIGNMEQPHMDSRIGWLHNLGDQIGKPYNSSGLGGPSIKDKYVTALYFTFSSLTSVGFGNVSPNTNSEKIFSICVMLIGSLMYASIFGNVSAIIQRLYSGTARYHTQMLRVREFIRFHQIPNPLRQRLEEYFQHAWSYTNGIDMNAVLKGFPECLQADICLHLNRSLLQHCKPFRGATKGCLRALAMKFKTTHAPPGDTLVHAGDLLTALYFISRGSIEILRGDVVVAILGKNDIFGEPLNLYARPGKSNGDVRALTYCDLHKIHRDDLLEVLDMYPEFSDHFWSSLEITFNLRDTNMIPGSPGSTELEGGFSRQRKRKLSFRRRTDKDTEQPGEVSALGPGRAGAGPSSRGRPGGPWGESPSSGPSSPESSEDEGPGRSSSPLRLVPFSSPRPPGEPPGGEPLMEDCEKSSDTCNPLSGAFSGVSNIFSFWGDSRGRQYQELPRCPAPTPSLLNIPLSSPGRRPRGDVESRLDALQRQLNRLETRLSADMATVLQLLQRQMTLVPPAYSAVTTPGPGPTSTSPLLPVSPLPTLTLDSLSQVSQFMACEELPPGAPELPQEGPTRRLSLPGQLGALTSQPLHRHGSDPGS
row,Structure (SMILES),"hERG current change (%, negative = inhibition) at 10uM [%]"
1,O=C(NC1CCC(O)CC1)c1cccc2cccnc12 (stereo not drawn),7.2
2,O=C(N/N=C/c1cccnc1)c1cccc(F)c1,2.67
3,COCCCNC(=O)CC(NS(=O)(=O)c1ccc(F)cc1)c1ccc(OC)cc1 (stereo not drawn),-1.73
4,COc1ccc(NC(=O)[C@@H]2CC=C[C@@H]3CCN(Cc4ccccc4)C(=O)[C@@H]32)cc1,-8.12
5,O=C(CCNS(=O)(=O)c1cccc2nsnc12)NC1CCCc2ccccc21 (stereo not drawn),9.49
6,COc1cc(OC)cc(C(=O)NNC(=O)CCCOc2ccccc2)c1,-18.4
7,CCN1CCN(c2ccc(NC(=O)c3cccnc3)cc2Cl)CC1,-16.8
8,CCN(CC1CCCN(CCc2cccc(F)c2)C1)C(=O)c1ccc(CSC)o1 (stereo not drawn),-74.5
9,Cc1ccc2nc(N3CCN(c4ccccc4)CC3)c(C=O)c(=O)n2c1,11.5
10,O=C(NCc1ccc(OC(F)(F)F)cc1)C1CC(c2ccccc2[N+](=O)[O-])=NO1 (stereo not drawn),-68.3
11,O=C(CCc1ccc(S(=O)(=O)N2CCOCC2)cc1)N1CCc2ccccc2C1,-14.5
12,CCCN(CCO)Cc1cccc(Br)c1,-0.752
13,COc1ccccc1NC(=O)N1CCC(C(=O)c2ccc(Cl)cc2)CC1,-72.7
14,COc1cc(CC(=O)O)ccc1OCc1ccccc1,4.35
15,CC(=O)N1c2ccccc2CCc2ccc([N+](=O)[O-])cc21,2.5
16,CCOC(=O)c1c(NC(=O)CCCN2CCOCC2)sc2c1CC(C)(C)OC2,-9.14
17,O=C(OCC(=O)N1CCN(C(=O)c2ccco2)CC1)c1ccc(Cl)cc1,-38.7
18,C/C=C/c1ccc(OCCCNC(C)CC)c(OC)c1.O=C(O)C(=O)O (stereo not drawn),-14
19,Br.Cc1ccccc1Cn1c(=N)n(CC(=O)c2ccc([N+](=O)[O-])cc2)c2ccccc21,-32.6
20,CC(=O)N(CCc1cccc(C)c1)Cc1cc2ccc(C)cc2[nH]c1=O,-19.7
21,CCn1c(SCC#N)nc2c(c1=O)C1(CCCC1)Cc1ccccc1-2,2.38
22,O=C(Nc1cc(=O)[nH]c2ncnn12)c1ccccc1Cl,1.15
23,Cc1ccc(OC(C)C(=O)N2CC(=O)Nc3ccccc32)c(C)c1 (stereo not drawn),2.56

row,Structure (SMILES),"hERG current change (%, negative = inhibition) at 10uM [%]"
1,O=C(C1CCCC1)N1CCCC(Nc2ccc(F)cc2)C1 (stereo not drawn),-37.2
2,O=C(NCC(=O)N(Cc1ccco1)C(C(=O)NC1CCCC1)c1ccncc1)c1cccs1 (stereo not drawn),-0.29
3,CC(Cc1ccccc1Sc1ccccc1O)N(C)C.Cl (stereo not drawn),-18.9
4,CCN(CC(=O)NC1CCS(=O)(=O)C1)C(=O)COc1ccccc1-c1ccccc1 (stereo not drawn),11.7
5,Cc1cnc(C(=O)Nc2cc(S(=O)(=O)N3CCOCC3)ccc2N2CCN(C)CC2)cn1,-18.6
6,CCOC(=O)c1ccc2c(c1)n(CC)c(/C=C/N(C)c1ccccc1)[n+]2CC.[I-],-74.3
7,Cn1c(=O)c([N+](=O)[O-])c(NCc2ccccc2)c2ccccc21,9.94
8,COC(=O)c1nn(-c2ccc(F)cc2)ccc1=O,8.12
9,c1ccc(-c2noc(C3CCC3)n2)nc1,4.59
10,Cc1cc(NC(=O)CN2CCCCC2)n(-c2ccccc2)n1,6.65
11,COc1ccc(-c2nc3n(c(=O)c2C#N)CCCS3)cc1,-4.57
12,C=CCNC(=O)/C(=C/c1cccc([N+](=O)[O-])c1)NC(=O)c1ccco1,-27.5
13,O=C(COC(=O)CCC1CCCC1)Nc1ccc(Cl)cn1,15.2
14,COc1ccccc1NC(=O)CN1CCN(Cc2ccccc2)CC1,-67.6
15,Cc1ccc(C(=O)OCC(=O)c2ccc(S(=O)(=O)N3CCCCC3)cc2)o1,-20.3
16,CCC(CC)C(=O)Nc1ccc([N+](=O)[O-])cn1,10.8
17,O=C(CSc1nnc(-c2ccccc2Br)o1)Nc1nncs1,-57.9
18,COc1ccc(N2C(=NC(=O)C3CCCO3)SC3CS(=O)(=O)CC32)cc1 (stereo not drawn),5.78
19,CCNC(=O)CC1C(=O)N(c2ccccc2)C(=O)N1CCC(C)C (stereo not drawn),5.26
20,O=[N+]([O-])c1ccc(N2CCN(c3ccccc3O)CC2)cc1,-0.173
21,COc1ccccc1N(C)S(=O)(=O)c1ccc(Cl)c(C(=O)Nc2ccncc2)c1,-73.4
22,OC1CCCN(Cc2nc(Cc3ccccc3Cl)no2)C1 (stereo not drawn),9.94
23,CC(C)N1CCN(Cc2nc3c(s2)CCCC3)CC1CCO (stereo not drawn),18.9

row,Structure (SMILES),"hERG current change (%, negative = inhibition) at 10uM [%]"
1,CC1(C)CC(NS(=O)(=O)c2ccc(Cl)cc2)CC(C)(C)N1,9.34
2,Nc1nc(-c2ccc3c(c2)CCC(=O)N3)cs1,16.5
3,CCCCN1C(=O)C(=O)N(CC(=O)Nc2sc(CC)cc2C(=O)OCC)C1=O,-10
4,CCOc1ccc(CCNC(=O)/C=C/c2ccco2)cc1OCC,-70
5,C=CCNC(=O)CN1CCC(O)(c2ccc(F)cc2)CC1,-5.8
6,O=C(Cc1ccccc1)Nc1ccc2oc(-c3ccncc3)nc2c1,0.815
7,CCOC(=O)C1CCCN(Cc2c(C(=O)N3CCOCC3)nc3ccccn23)C1 (stereo not drawn),8.12
8,Cl.c1ccc(OCCN2C3=NCCN3c3ccccc32)cc1,-73.3
9,CCOC(=O)CC1COCCN1C(=O)c1cc(COc2ccc(F)c(F)c2)on1 (stereo not drawn),-61.5
10,CN(Cc1nc2ccccc2c(=O)[nH]1)CC(O)COCc1ccco1 (stereo not drawn),-13.9
11,O=S(=O)(NCCc1ccccc1)c1ccc(-n2cnnn2)cc1,-56.7
12,Cc1c(C(=O)O)cccc1-c1ccc(/C=N/Nc2ccc(Br)cc2)o1,30.2
13,COC(=O)c1c(N)n(CCCN2CCOCC2)c2nc3ccccc3nc12,-29.9
14,O=C(COC(=O)C1CC(=O)N(Cc2ccccc2)C1)Nc1ccc2c(c1)OCO2 (stereo not drawn),5.98
15,Cc1ccccc1CN1C2=NCCCN2c2ccccc21.Cl,-68
16,O=c1cc(CSc2ccccc2)[nH]c2ccccc12,8.17
17,Cc1cc(C)n(-c2nc(NCCN(C)C)c3c4c(sc3n2)CCCC4)n1,-16.3
18,COC(CNC(=O)C1CCCN1C(=O)OCc1ccccc1)OC (stereo not drawn),5.41
19,COc1ccc(-n2c(C)n[nH]c2=O)cc1OC,10.7
20,CS(=O)(=O)N(CC(O)CON=C1c2ccccc2-c2ccccc21)c1ccc(F)cc1 (stereo not drawn),8.83
21,Cc1cccc2c(=O)c(C(=O)NCCc3ccccc3)c[nH]c12,21.9
22,COC(=O)C1=C(C(=O)OC)[C@@H]2N(C)c3ccccc3[C@@]23C[C@@H](C(=O)OC)N(C(=O)c2cccs2)C3=N1,-10.1
23,CCCOc1ccc(C2=CSC3=NCCN23)cc1[N+](=O)[O-],-73.6

row,Structure (SMILES),"hERG current change (%, negative = inhibition) at 10uM [%]"
1,CC(=O)N1CCN(c2ccc(NC(=O)c3cccc(OCc4ccccc4)c3)cc2)CC1,7.06
2,COC(=O)c1ccc(N=C(c2ccccc2)c2c(O)n(C)c(=O)n(C)c2=O)cc1,6.79
3,Cc1ccnc(NC(=O)c2cccc(S(=O)(=O)N3CCOCC3)c2)c1,-18.9
4,Cc1nc2ccc(C(=O)N(C)CC3CCCN(CCc4ccc(Cl)cc4)C3)cc2[nH]1 (stereo not drawn),-61.2
5,CCCCCC1CC(CC(=O)Nc2ccc([N+](=O)[O-])cc2)OC1=O (stereo not drawn),-53.1
6,O=C(Nc1ccc2c(c1)CCC2)c1cccs1,24.7
7,COc1ccc(NC(=O)CN(C)C(=O)c2ccc(N3CCOCC3)c([N+](=O)[O-])c2)cc1,-46.3
8,Cc1cc(Cl)c2oc(C(=O)N(C)CCCCN3CCOCC3)c(C)c2c1,-46
9,COc1ccc(S(=O)(=O)NCC(c2ccc(F)cc2)N2CCN(C)CC2)cc1 (stereo not drawn),-36.4
10,C[N+]1(CC(=O)OCCCC2CCCCC2)CCCC1.[I-],-8.31
11,OCCC1CN(Cc2nc3c(s2)CCCC3)CCN1CCc1ccccc1 (stereo not drawn),-61.4
12,O=C(NNS(=O)(=O)c1ccccc1[N+](=O)[O-])c1cc2ccccc2cc1O,-10.9
13,COC(=O)c1sc(NC(=O)COc2ccc(OC)cc2)nc1C,6.37
14,N#Cc1ccc(CSc2nnc3ccccn23)cc1,-0.562
15,COc1ccccc1NC(=O)c1cnc2c(-c3ccccc3)c(C)nn2c1C,3.15
16,O=C(NCCCN1CCC(Cc2ccccc2)CC1)C1CCN(S(=O)(=O)N2CCC3(CC2)OCCO3)CC1,-42.7
17,COc1cccc(Nc2nc(-c3sc(N)nc3C)cs2)c1,-18.2
18,Cc1nc(Sc2ccc(Cl)cc2)c(C#N)c(C)c1[N+](=O)[O-],6.1
19,CCCCCC(O)(CCN1CCCCC1)c1ccc(OCC)cc1.Cl (stereo not drawn),-77.1
20,CCN(c1ccccc1)S(=O)(=O)c1ccc(Oc2ccc([N+](=O)[O-])cc2)nc1,-21
21,COc1cc(OC)c2ccc(=O)oc2c1C(CCN1CCCC(C)C1)c1ccc2c(c1)OCO2 (stereo not drawn),-61
